# Source: PubChem BioAssay (NCI)
# This is part of a sample that, as a whole, favours compounds with a hit. Of some 79,000 tested, about 15% had one in any assay. Unmarked numbers belong to inactive results. Active and inactive are the calls of the source. Rule as the data show it: active = growth inhibition above about 70%; inactive = the rest.
# Assays:
# [1] = NCI Yeast Anticancer Drug Screen. Data for the rad52 strain (AID 147);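 also: 0% = growth of vehicle-treated control cultures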; conditions: S. cerevisiae rad52 mutant growth inhibition, stronger effect = higher value
# Outline: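 Vehicle-treated cultures served as the reference for growth inhibition of compound-exposed yeast bearing a DNA repair mutation.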
# [2] = NCI Yeast Anticancer Drug Screen. Data for the wt1 strain (AID 149);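 also: 0% = growth of vehicle-treated wt1 cultures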; conditions: S. cerevisiae wt1 strain (SPY 50644) growth inhibition, stronger effect = higher value
# Outline: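 The wt1 strain was treated with compounds, and growth was compared with vehicle-treated cultures to give inhibition.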
# [3] = NCI Yeast Anticancer Drug Screen. Data for the rad50EPP+ strain (AID 151);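 also: 0% = growth of vehicle-treated control cultures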; conditions: S. cerevisiae rad50 mutant strain, stronger effect = higher value
# Outline: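 In this screen, rad50EPP+ yeast were exposed to compounds. Growth inhibition was scored against vehicle-treated controls.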
# [4] = NCI Yeast Anticancer Drug Screen. Data for the rad50 strain (AID 155);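 also: 0% = growth of vehicle-only cultures of the same strain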; conditions: S. cerevisiae rad50 strain growth inhibition, stronger effect = higher value
# Outline: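 Cells are treated with compound, grown, and their growth is then scored against vehicle-only cultures of the same repair-deficient yeast strain.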
# [5] = NCI Yeast Anticancer Drug Screen. Data for the mec2-1 strain (AID 157); conditions: S. cerevisiae mec2-1 strain, stronger effect = higher value
# Outline: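 Vehicle-treated cultures served as reference for growth inhibition of compound-exposed mec2-1 yeast.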
# [6] = NCI Yeast Anticancer Drug Screen. Data for the rad14 strain (AID 159);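 also: 0% = growth of vehicle-treated control cultures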; conditions: S. cerevisiae rad14 strain growth inhibition, stronger effect = higher value
# Outline: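 Readout: yeast growth inhibition, referenced to vehicle-only cultures. Strain bears a defined alteration in DNA damage repair.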
# [7] = NCI Yeast Anticancer Drug Screen. Data for the sgs1 mgt1 strain (AID 161);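 also: 0% = growth of cultures given vehicle only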; conditions: S. cerevisiae sgs1 mgt1 strain, stronger effect = higher value
# Outline: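 Genetically altered yeast, compound exposure, growth inhibition relative to vehicle.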
# [8] = NCI Yeast Anticancer Drug Screen. Data for the CLN2oe strain (AID 163);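 also: 0% = growth of vehicle-only control cultures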; conditions: S. cerevisiae CLN2oe strain, stronger effect = higher value
# Outline: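 Inhibition relative to vehicle-treated yeast is reported. Cells: strain with genetic alteration in cell-cycle control, grown with compound.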
# [9] = NCI Yeast Anticancer Drug Screen. Data for the cln2 rad14 strain (AID 165);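 also: 0% = growth equal to vehicle treated cultures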; conditions: S. cerevisiae cln2 rad14 strain, stronger effect = higher value
# Outline: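 Each compound was tested on cln2 rad14 yeast. Inhibition of growth was calculated against vehicle-exposed controls.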
# [10] = NCI Yeast Anticancer Drug Screen. Data for the bub3 strain (AID 167); conditions: S. cerevisiae bub3 mutant strain, stronger effect = higher value
# Outline: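 Part of a panel of yeast mutants defective in DNA damage repair or cell cycle regulation. Each strain is grown with compound, and inhibition is calculated relative to solvent-treated cultures.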
# [11] = NCI Yeast Anticancer Drug Screen. Data for the wt2 strain (AID 169);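 also: 0% = growth of vehicle-treated yeast cultures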; conditions: S. cerevisiae wt2 strain growth inhibition, stronger effect = higher value
# Outline: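 Inhibition of yeast growth was determined after compound treatment, normalised to controls receiving only vehicle.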
# [12] = NCI Yeast Anticancer Drug Screen. Data for the mlh1 strain (AID 171);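 also: 0% = growth of vehicle-treated control cultures of the same strain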; conditions: S. cerevisiae mlh1 strain growth inhibition, stronger effect = higher value
# Outline: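 Vehicle-normalised growth inhibition of a repair- or checkpoint-altered yeast strain following compound treatment.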
# [13] = NCI Yeast Anticancer Drug Screen. Data for the sgs1 strain (AID 173);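 also: 0% = growth of vehicle-only control cultures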; conditions: S. cerevisiae sgs1 mutant, stronger effect = higher value
# Outline: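 Screen format: yeast with repair or checkpoint alterations, compound exposure, growth read relative to vehicle.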
# [14] = NCI Yeast Anticancer Drug Screen. Data for the mlh1 rad18 strain (AID 175); conditions: S. cerevisiae mlh1 rad18 strain growth inhibition, stronger effect = higher value
# Outline: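 Vehicle-treated cultures served as the reference for growth inhibition in a yeast strain carrying DNA damage repair alterations exposed to each compound.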
# [15] = NCI Yeast Anticancer Drug Screen. Data for the rad18 strain (AID 177); conditions: S. cerevisiae rad18 mutant growth inhibition, stronger effect = higher value
# Outline: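 Test articles were incubated with altered yeast defective in DNA damage repair. Results are given as inhibition of growth versus vehicle.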
# [16] = at 5.0 µM (retest, dose inferred, filed as 0.5)
# [17] = at 50.0 µM (retest, dose inferred, filed as 5.0)
compound,measurement,setting,value
O=C(O)C1OC1(c1cccc(Cl)c1)c1ccccc1Cl (stereo not drawn),growth inhibition,[1]; at 1.2 µM,-9%
same,growth inhibition,[1]; at 3.7 µM,-8%
same,growth inhibition,[1]; at 11.0 µM,13%
same,growth inhibition,[1]; at 33.0 µM,56%
same,growth inhibition,[1]; at 100.0 µM,91% (active)
same,growth inhibition,[2]; at 1.2 µM,-18%
same,growth inhibition,[2]; at 3.7 µM,-15%
same,growth inhibition,[2]; at 11.0 µM,-15%
same,growth inhibition,[2]; at 33.0 µM,41%
same,growth inhibition,[2]; at 100.0 µM,93% (active)
same,growth inhibition,[3]; at 1.2 µM,0%
same,growth inhibition,[3]; at 3.7 µM,9%
same,growth inhibition,[3]; at 11.0 µM,12%
same,growth inhibition,[3]; at 33.0 µM,25%
same,growth inhibition,[3]; at 100.0 µM,36%
same,growth inhibition,[4]; at 1.2 µM,1%
same,growth inhibition,[4]; at 3.7 µM,7%
same,growth inhibition,[4]; [16],43%
same,growth inhibition,[4]; at 11.0 µM,12%
same,growth inhibition,[4]; at 33.0 µM,48%
same,growth inhibition,[4]; [17],59%
same,growth inhibition,[4]; at 50.0 µM,90.1% (active)
same,growth inhibition,[4]; at 100.0 µM,88% (active)
same,growth inhibition,[5]; at 1.2 µM,-6%
same,growth inhibition,[5]; at 3.7 µM,-13%
same,growth inhibition,[5]; [16],57%
same,growth inhibition,[5]; at 11.0 µM,2%
same,growth inhibition,[5]; at 33.0 µM,58%
same,growth inhibition,[5]; [17],61%
same,growth inhibition,[5]; at 50.0 µM,92% (active)
same,growth inhibition,[5]; at 100.0 µM,94% (active)
same,growth inhibition,[6]; at 1.2 µM,-19%
same,growth inhibition,[6]; at 3.7 µM,-12%
same,growth inhibition,[6]; at 11.0 µM,-11%
same,growth inhibition,[6]; at 33.0 µM,75% (active)
same,growth inhibition,[6]; at 100.0 µM,91% (active)
same,growth inhibition,[7]; [16],-12%
same,growth inhibition,[7]; [17],93% (active)
same,growth inhibition,[7]; at 50.0 µM,93.1% (active)
same,growth inhibition,[8]; at 1.2 µM,15%
same,growth inhibition,[8]; at 3.7 µM,16%
same,growth inhibition,[8]; at 11.0 µM,13%
same,growth inhibition,[8]; at 33.0 µM,39%
same,growth inhibition,[8]; at 100.0 µM,93% (active)
same,growth inhibition,[9]; [16],54%
same,growth inhibition,[9]; [17],96% (active)
same,growth inhibition,[9]; at 50.0 µM,90.7% (active)
same,growth inhibition,[10]; at 1.2 µM,0%
same,growth inhibition,[10]; at 3.7 µM,-5%
same,growth inhibition,[10]; [16],30%
same,growth inhibition,[10]; at 11.0 µM,9%
same,growth inhibition,[10]; at 33.0 µM,70% (active)
same,growth inhibition,[10]; [17],95% (active)
same,growth inhibition,[10]; at 50.0 µM,89.9% (active)
same,growth inhibition,[10]; at 100.0 µM,92% (active)
same,growth inhibition,[11]; at 1.2 µM,-35%
same,growth inhibition,[11]; at 3.7 µM,-20%
same,growth inhibition,[11]; at 11.0 µM,-18%
same,growth inhibition,[11]; at 33.0 µM,26%
same,growth inhibition,[11]; at 100.0 µM,93% (active)
same,growth inhibition,[12]; at 1.2 µM,-26%
same,growth inhibition,[12]; at 3.7 µM,-25%
same,growth inhibition,[12]; at 11.0 µM,-10%
same,growth inhibition,[12]; at 33.0 µM,37%
same,growth inhibition,[12]; at 100.0 µM,90% (active)
same,growth inhibition,[13]; at 1.2 µM,-13%
same,growth inhibition,[13]; at 3.7 µM,-5%
same,growth inhibition,[13]; at 11.0 µM,1%
same,growth inhibition,[13]; at 33.0 µM,51%
same,growth inhibition,[13]; at 100.0 µM,90% (active)
same,growth inhibition,[14]; [16],47%
same,growth inhibition,[14]; [17],53%
same,growth inhibition,[14]; at 50.0 µM,90.5% (active)
same,growth inhibition,[15]; at 1.2 µM,-6%
same,growth inhibition,[15]; at 3.7 µM,-16%
same,growth inhibition,[15]; at 11.0 µM,3%
same,growth inhibition,[15]; at 33.0 µM,57%
same,growth inhibition,[15]; at 100.0 µM,90% (active)
